# PI4K2A inh = inhibitors of human PI4K2A | hit rate 0.13% among 420,000 | Q9BTU6 | purified PI4K2A, ADP-Glo luminescence, 1 h; active compounds read low | activity change, negative = inhibition, % at 76.9 µM; in the data active = activity change below about -50%; inconclusive = mostly about -30% to -49%;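 also: -100% = wells without enzyme as full effect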
#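 PI4K2A activity was measured by ADP-Glo luminescence: enzyme (4 ug/mL stock) and phosphatidylinositol (1.2 mM stock) in Tris pH 7.5/MgCl2/EGTA/Triton X-100 buffer were reacted with ATP (300 microM stock) for one hour at ambient temperature.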
# TrxR1 substrate = rat thioredoxin reductase 1 substrate activity. O89049. purified TrxR1 substrate turnover, NADPH consumption readout. Potency, µM (doses to about 114 µM), for the others: at the highest dose activity change, negative = substrate turnover. hit rate 0.01% among 390,000. AID 588456; also: potency is read from the fitted curve at half-maximal effect; nearly all actives have a fitted effect of over 50% in size
#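 Rat TrxR1, dispensed at 90 nM, was prereduced with 400 uM NADPH (final) for 5 min at ~22 deg C, then incubated with compound 15 min before 400 uM selenite. A first-read NADPH fluorescence drop versus no-compound background flagged substrates.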
# Giardia killer = Giardia lamblia killing | Giardia lamblia trophozoite viability | activity change, % at 7.66 µM, hits read low | hit rate 0.15% among 340,000 | AID 540267; in the data active = activity change below about -80%; inconclusive = between about -30% and that limit;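 also: parasites exposed to compound for two days anaerobically before the ATP read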
#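 Each well holds 100 Giardia trophozoites and compound. After two days (48 hrs) at 37 deg C in anaerobic conditions, ATP is quantified by luminescence.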
# FBPA coupling cs = coupling enzyme interference in Giardia aldolase counter-screen; coupling enzyme system counterscreen, AmpLite Red fluorescence; activity change, negative = inhibition, % at 58.2 µM, hits read low; hit rate 0.67% among 290,000; AID 2472; in the data active = activity change below about -30%
#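 First, compound is pin-transferred into glyceraldehyde-3-phosphate coupling-enzyme reagent at 57.5 uM final and held 10 min at RT. Next, substrate, coupling system and AmpLite Red are added. After 20 min RT, fluorescence (525/598 nm) is read.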
# rTrxR1 inhibitor = rat TrxR1 inhibition; recombinant rTrxR1, NADPH fluorescence consumption, selenite substrate; Potency, µM (top dose mostly 114 µM), for the others: at the highest dose activity change, negative = inhibition, hits mostly inhibitors; hit rate 1% among 390,000; AID 588453; also: potency is read from the fitted curve at half-maximal effect; nearly all actives have a fitted effect of over 65% in size
#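 Rat TrxR1 (90 nM in the dispensed reagent) was pre-reduced with 400 uM NADPH for 5 min at room temperature, then incubated with compound for 15 min. After 400 uM selenite was added, NADPH fluorescence (Ex 340/Em 450 nm) was followed for 8 min.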
# GALK inhibitor = inhibitors of human galactokinase; P51570; Purified GALK, Kinase-Glo residual ATP luminescence; Potency, µM (top dose mostly 57.5 µM), for inactives: at the highest dose activity change, negative = inhibition, hits mostly inhibitors; hit rate 0.007% among 270,000; also: potency is read from the fitted curve at half-maximal effect
# Target sequence (P51570 whole entry, looked up): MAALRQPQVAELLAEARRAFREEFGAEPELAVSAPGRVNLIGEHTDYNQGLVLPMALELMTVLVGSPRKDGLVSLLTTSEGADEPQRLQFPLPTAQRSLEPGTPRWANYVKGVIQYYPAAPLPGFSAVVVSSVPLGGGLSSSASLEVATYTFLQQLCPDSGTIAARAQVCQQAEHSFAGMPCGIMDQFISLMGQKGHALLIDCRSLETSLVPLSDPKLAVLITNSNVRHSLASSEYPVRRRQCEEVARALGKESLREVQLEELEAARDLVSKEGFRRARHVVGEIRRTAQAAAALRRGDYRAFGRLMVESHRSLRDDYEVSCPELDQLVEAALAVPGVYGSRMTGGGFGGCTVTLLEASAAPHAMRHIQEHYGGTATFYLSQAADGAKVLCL
#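 Luminescence from leftover ATP (Ultra-Glo luciferase/luciferin) served as read-out after a 1 h room-temperature reaction of 5 nM GALK with 35 uM ATP and 100 uM galactose.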
# * marks the source's active call; other numbers are inactive results; ? = inconclusive; · = no result shown; [ ] = dose if it differs, or a comment. An excerpt weighted towards active compounds, which were near 1.5% of everything screened. Unless noted, calls follow the shape of the dose curve; as a rule, active = well fitted curve in the direction sought with a large enough effect; inconclusive = small, poorly fitted or top-dose-only effect, or another doubt; inactive = no such curve, though single readings can be large; an effect the other way counts as inactive or inconclusive. Unless noted, % is scaled to controls: 0 for no effect and ±100 for the full control effect.
SMILES,PI4K2A inh,TrxR1 substrate,Giardia killer,FBPA coupling cs,rTrxR1 inhibitor,GALK inhibitor
COc1cc(CNc2cccc(F)c2)cc(Br)c1O,3,-1%[57.1 µM],-13,-6,13µM*,3%
CC[n+]1cccc(Br)c1,·,0%,·,·,19%,·
CC(C)C(=O)Nc1cccc(C(F)(F)F)c1,1,·,·,·,·,·
COc1ccc(C(C)=O)cc1COC(=O)Cc1cc(OC)c(OC)c(OC)c1,3,4%,-3,0,40µM*,1%
O=C(/C=C\Nc1ccc2c(c1)OCO2)c1ccccn1,-55*,24%,?,-1,30%,11%
COc1cccc(C(=O)N2CCN(c3ccc(N4CCOCC4)nn3)CC2)c1,0,74%,22,·,8%,·
Cc1ccc(C(=O)Nc2onc3c2CCCC3)cc1,-9,-4%,·,·,14%,·
C(=C\c1ccnc2ccccc12)/c1ccc2ccccc2n1,·,177%,·,·,47%,·
O=C(O)c1cccc2cccc(-c3c4ccc(=O)c(O)c-4oc4c(O)c(O)ccc34)c12,-55*,22%[57.1 µM],-10,·,16%[11.4 µM],·
O=C(Nc1c(-c2ccccc2)[nH][nH]c1=O)c1ccccc1,-22,·,·,·,·,·
N#Cc1c(C(F)(F)F)cc(C2CC2)nc1N1CCCC1,-4,1%,-9,-34*,0%,-1%
COc1ccc(C2=C(C)C(N3CCC(C(=O)Nc4cc(C)ccc4C)CC3)=NS2(=O)=O)cc1,2,4%[57.1 µM],·,·,12%[57.1 µM],·
O=C(COC(=O)/C=C/c1cccs1)Nc1nc(-c2ccccc2)cs1,5,1%,8,7,56µM*,0%
COc1ccc(C(=O)Oc2ccc(C(c3c(C)[nH][nH]c3=O)c3c(C)[nH][nH]c3=O)cc2OC)cc1,-11,2%[0.457 µM],-10,·,-4%,·
CCN(CC)C(=O)Cc1c(OC)ccc2cc(Br)ccc12,2,-5%,-19,1,-6%,-2%
CCOC(=O)c1c(NC(C)=O)sc2c1CCC(C=NCCCN(CC)CC)=C2Sc1ccccc1,-10,6%,-6,·,3.5µM*,·
CN[C@H](C)CCC=C(C)C,·,1%,·,·,16%,·
O=C(O)C1Nc2c(Cl)cc(Cl)c(Cl)c2C2C=CCC12 (centres undefined),-6,-1%,8,·,?,·
O=C(O)c1ccc(NC2=C(N3CCOCC3)C(=O)c3ccccc3C2=O)cc1,-23,-5%,14,-28,?,1%
O=C(O)c1ccc(N=Nc2c(O)[nH]c3ccccc23)cc1,-62*,-16%,-18,-2,-21%,·
COC(=O)[C@H](C(C)C)N1CCc2nnn(CC3CCCCC3)c2-c2cc(F)ccc2S1(=O)=O,-3,·,·,·,·,·
C1=C(c2ccccc2)Nc2nnnn2C1,4,110%,2,3,79µM*,-3%
CC(=O)c1cccc(NC(=O)c2ccc(OC3CSC3)cc2)c1,5,5%,-13,2,17%,-1%
Cn1cccc1/C=C1\CCc2ccccc2C1=O,-56*,-7%,?,-4,5%,14%
CCOC(=O)C(=Cc1ccc(-n2ccnc2)cc1)C(=O)OCC,-4,-1%,-15,0,20µM*,1%
SMILES,PI4K2A inh,TrxR1 substrate,Giardia killer,FBPA coupling cs,rTrxR1 inhibitor,GALK inhibitor
CCOc1ccc(NC(=O)c2ccc3c(c2)CCN3S(=O)(=O)c2ccc(Cl)cc2)cc1,0,-3%,·,·,17%,·
O=c1/c(=C\c2cc([N+](=O)[O-])cc([N+](=O)[O-])c2O)sc2nc3ccccc3n12,-5,0%[57.1 µM],10,-32*,?,-24%
S=C(c1ccc(-c2ccc(Cl)c(Cl)c2)o1)N1CCOCC1,-2,-7%,-13,-2,28µM*,-2%
O=C(NC1CCCCC1)Sc1ccc(Cl)cc1,?,4%,15,0,18µM*,0%
CCc1csc(N2[C@H](CN(CCOC)S(=O)(=O)c3ccccc3[N+](=O)[O-])[C@H](c3ccccc3)[C@@H]2CO)n1,-2,·,·,·,·,·
Cc1nn(-c2ccccc2)c(NC(=O)NS(=O)(=O)c2ccc(Cl)cc2)c1C#N,·,·,·,4,·,·

# Compound activity from PubChem.
